The results in this text go back to publication PMC7862700, “An all-to-all approach to the identification of sequence-specific readers for epigenetic DNA modifications on cytosine”.

Assay in all cases: DAPPL (digital affinity profiling via proximity ligation, sequencing); 10 mM Tris-HCl pH 7.5, 50 mM NaCl, 1 mM DTT, 4% glycerol, room temperature, 30 min; GST-TFs on glutathione beads, 16-mer random dsDNA library, 0.1% formaldehyde crosslink after washing; high values mean tight binding
Assay [1] concerns the target T1, FLI1 (Homo sapiens, UniProt Q01543 1-452).
T1 sequence: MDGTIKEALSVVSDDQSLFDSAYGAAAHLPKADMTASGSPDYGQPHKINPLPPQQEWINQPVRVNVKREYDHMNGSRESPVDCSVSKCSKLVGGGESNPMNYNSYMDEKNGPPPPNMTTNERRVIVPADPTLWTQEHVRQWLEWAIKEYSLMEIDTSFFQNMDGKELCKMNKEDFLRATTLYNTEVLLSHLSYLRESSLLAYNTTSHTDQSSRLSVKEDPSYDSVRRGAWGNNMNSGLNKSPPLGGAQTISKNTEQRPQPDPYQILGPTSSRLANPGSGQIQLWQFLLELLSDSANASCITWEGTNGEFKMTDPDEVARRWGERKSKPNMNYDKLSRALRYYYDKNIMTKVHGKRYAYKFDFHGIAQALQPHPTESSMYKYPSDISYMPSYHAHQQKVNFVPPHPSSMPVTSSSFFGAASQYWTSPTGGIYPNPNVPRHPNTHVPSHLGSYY
Particulars: protein: recombinant; tags: N-terminal GST; dsDNA, one strand shown. The procedure, abridged: (§1)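 Pools were built from human transcription factors expressed in yeast as GST fusions, captured on glutathione beads and DNA-barcoded, along with a tag-only sample. Incubation with 200 nmole of a 16-mer random double-stranded DNA library lasted 30 min at room temperature in Tris/NaCl/DTT/glycerol buffer, and was followed by washing, 0.1% formaldehyde crosslinking, proximity ligation, PCR amplification and Illumina NextSeq500 sequencing. Binding signal is the quotient of each hexamer's read frequency for a factor and its frequency for the tag-only sample.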

The target in assay [2] is T2, ELK1 (Homo sapiens, UniProt P19419 1-428).
T2 sequence: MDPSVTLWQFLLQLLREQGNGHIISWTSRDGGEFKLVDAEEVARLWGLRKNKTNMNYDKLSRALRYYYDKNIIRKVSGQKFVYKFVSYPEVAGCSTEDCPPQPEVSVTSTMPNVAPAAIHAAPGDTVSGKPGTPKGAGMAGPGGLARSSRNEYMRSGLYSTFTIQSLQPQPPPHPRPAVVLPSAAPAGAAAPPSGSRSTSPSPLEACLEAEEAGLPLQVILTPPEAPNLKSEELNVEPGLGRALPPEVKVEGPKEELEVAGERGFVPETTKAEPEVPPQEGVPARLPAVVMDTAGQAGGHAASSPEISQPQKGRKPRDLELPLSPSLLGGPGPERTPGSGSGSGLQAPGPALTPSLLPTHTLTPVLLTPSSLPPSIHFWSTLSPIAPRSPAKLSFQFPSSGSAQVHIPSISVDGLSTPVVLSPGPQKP
Particulars: protein: recombinant; tags: N-terminal GST; dsDNA, one strand shown. The procedure, abridged: as §1

Assay [3] concerns the target T3, GABPA (Homo sapiens, UniProt Q06546 1-454).
T3 sequence: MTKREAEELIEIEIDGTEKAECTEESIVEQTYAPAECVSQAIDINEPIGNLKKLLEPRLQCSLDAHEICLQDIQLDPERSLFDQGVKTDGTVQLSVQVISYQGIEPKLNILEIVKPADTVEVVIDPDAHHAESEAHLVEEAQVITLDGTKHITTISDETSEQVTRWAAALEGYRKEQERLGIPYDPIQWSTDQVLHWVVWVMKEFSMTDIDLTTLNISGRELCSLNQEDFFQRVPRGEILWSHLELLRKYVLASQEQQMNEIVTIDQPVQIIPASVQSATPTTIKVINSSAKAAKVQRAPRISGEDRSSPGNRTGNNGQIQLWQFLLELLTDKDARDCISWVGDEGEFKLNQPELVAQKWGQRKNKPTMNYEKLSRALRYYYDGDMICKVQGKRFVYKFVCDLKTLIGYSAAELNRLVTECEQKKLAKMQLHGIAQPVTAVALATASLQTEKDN
Conditions: protein: recombinant; tags: N-terminal GST; dsDNA, one strand shown. The procedure, abridged:
as §1

The target of assay [4] is T4, ERG (Homo sapiens, UniProt P11308 1-479).
T4 sequence: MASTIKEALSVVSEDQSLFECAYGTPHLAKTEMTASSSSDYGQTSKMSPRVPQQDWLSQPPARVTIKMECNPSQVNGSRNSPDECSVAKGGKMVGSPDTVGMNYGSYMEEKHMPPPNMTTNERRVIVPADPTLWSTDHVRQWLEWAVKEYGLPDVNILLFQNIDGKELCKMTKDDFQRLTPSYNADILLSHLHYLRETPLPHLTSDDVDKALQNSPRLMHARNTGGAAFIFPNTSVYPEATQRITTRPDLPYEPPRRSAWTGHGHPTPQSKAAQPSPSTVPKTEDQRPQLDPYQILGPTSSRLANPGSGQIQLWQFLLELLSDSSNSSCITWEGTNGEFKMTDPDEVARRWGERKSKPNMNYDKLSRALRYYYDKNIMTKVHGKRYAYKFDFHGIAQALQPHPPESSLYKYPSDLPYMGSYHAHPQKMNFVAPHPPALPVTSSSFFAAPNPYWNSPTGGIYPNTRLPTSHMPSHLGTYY
Conditions: protein: recombinant; tags: N-terminal GST; dsDNA, one strand shown. The procedure, abridged:
as §1

Assay [5] deals with ELF1 (Homo sapiens, UniProt P32519 1-619). Conditions: protein: recombinant; tags: N-terminal GST; dsDNA, one strand shown. The procedure, abridged: as §1
Assay [6] concerns the target T5, EHF (Homo sapiens, UniProt Q9NZC4 1-300).
T5 sequence: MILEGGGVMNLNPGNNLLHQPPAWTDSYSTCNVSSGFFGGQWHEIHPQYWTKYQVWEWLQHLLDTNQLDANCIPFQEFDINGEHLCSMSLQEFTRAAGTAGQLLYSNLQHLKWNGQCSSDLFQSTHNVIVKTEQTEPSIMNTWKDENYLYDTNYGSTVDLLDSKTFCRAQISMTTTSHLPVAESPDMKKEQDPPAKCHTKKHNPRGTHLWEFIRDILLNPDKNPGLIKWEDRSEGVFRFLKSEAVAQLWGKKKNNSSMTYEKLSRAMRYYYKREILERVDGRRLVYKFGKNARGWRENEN
Particulars: protein: recombinant; tags: N-terminal GST; dsDNA, one strand shown. The procedure, abridged:
as §1

In assay [7] the target is SPI1 (Homo sapiens, UniProt P17947 1-270). Conditions: protein: recombinant; tags: N-terminal GST; dsDNA, one strand shown. The procedure, abridged: as §1
Assay [8] deals with SPIB (Homo sapiens, UniProt Q01892 1-262). Particulars: protein: recombinant; tags: N-terminal GST; dsDNA, one strand shown. The procedure, abridged:
as §1

For assay [9], the target named is T6, ELK3 (Homo sapiens, UniProt P41970 1-407).
T6 sequence: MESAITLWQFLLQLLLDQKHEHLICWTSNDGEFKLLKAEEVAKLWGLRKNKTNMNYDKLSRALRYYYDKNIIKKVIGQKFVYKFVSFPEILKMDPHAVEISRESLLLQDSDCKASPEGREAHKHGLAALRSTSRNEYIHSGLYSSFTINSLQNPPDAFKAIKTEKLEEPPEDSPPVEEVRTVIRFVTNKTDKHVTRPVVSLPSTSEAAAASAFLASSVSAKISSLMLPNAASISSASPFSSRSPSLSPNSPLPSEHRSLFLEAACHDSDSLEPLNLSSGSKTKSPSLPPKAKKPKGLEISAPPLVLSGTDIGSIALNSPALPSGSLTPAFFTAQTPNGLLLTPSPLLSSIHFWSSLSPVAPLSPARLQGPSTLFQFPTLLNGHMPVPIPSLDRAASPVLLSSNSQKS
Conditions: protein: recombinant; tags: N-terminal GST; dsDNA, one strand shown. The procedure, abridged:
as §1

In assay [10] the target is T7, FEV (Homo sapiens, UniProt Q99581 1-238).
T7 sequence: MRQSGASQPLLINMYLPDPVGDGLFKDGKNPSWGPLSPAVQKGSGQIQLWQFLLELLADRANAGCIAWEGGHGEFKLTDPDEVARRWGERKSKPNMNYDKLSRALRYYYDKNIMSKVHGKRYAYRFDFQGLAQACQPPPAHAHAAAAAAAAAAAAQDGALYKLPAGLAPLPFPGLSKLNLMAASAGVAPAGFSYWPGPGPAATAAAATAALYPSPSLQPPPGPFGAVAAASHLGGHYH
Conditions: protein: recombinant; tags: N-terminal GST; dsDNA, one strand shown. The procedure, abridged: as §1

The target of assay [11] is ETV5 (Homo sapiens, UniProt P41161 1-510). Conditions: protein: recombinant; tags: N-terminal GST; dsDNA, one strand shown. The procedure, abridged: as §1
For assay [12], the target named is HSF1 (Homo sapiens, UniProt Q00613 1-529). Conditions: protein: recombinant; tags: N-terminal GST; chain copies: 3; dsDNA, one strand shown. The procedure, abridged:
as §1

Assay [13] deals with T8, SPIC (Homo sapiens, UniProt Q8N5J4 1-248).
T8 sequence: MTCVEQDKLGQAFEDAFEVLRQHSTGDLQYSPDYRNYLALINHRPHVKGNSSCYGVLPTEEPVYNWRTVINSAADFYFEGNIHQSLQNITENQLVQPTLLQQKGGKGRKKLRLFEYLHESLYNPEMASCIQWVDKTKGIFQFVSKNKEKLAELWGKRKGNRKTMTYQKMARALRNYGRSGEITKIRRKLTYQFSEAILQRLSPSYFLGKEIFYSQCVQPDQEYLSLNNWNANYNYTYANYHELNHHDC
Particulars: protein: recombinant; tags: N-terminal GST; dsDNA, one strand shown. The procedure, abridged:
as §1

The target of assay [14] is ELF4 (Homo sapiens, UniProt Q99607 1-663). Conditions: protein: recombinant; tags: N-terminal GST; dsDNA, one strand shown. The procedure, abridged: as §1
Assay [15] has as its target T9, ELK4 (Homo sapiens, UniProt P28324-2 1-405).
T9 sequence: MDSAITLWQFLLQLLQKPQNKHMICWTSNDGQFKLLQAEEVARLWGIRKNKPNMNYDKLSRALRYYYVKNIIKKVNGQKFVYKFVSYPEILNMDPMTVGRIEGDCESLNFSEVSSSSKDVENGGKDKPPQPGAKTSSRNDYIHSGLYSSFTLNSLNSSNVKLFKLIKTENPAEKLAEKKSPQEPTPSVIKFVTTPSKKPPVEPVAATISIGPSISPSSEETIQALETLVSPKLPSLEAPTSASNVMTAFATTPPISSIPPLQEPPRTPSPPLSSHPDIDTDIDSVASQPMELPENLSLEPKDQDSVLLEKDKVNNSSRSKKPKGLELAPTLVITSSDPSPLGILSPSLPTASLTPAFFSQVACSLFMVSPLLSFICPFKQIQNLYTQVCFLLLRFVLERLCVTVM
Conditions: protein: recombinant; tags: N-terminal GST; dsDNA, one strand shown. The procedure, abridged: as §1

Assay [16] deals with T10, ETV2 (Homo sapiens, UniProt O00321 1-342).
T10 sequence: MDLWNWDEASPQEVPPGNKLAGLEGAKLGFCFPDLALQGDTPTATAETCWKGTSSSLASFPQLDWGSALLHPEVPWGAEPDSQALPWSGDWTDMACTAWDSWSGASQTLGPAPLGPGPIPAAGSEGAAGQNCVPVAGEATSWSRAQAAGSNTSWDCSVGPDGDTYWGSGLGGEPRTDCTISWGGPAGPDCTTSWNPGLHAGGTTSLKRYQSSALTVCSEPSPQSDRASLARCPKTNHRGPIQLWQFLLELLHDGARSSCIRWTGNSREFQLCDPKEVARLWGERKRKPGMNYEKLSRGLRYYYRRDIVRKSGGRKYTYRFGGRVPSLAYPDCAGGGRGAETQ
Conditions: protein: recombinant; tags: N-terminal GST; dsDNA, one strand shown. The procedure, abridged: as §1

Assay [17] concerns the target T11, ELF3 (Homo sapiens, UniProt P78545 1-371).
T11 sequence: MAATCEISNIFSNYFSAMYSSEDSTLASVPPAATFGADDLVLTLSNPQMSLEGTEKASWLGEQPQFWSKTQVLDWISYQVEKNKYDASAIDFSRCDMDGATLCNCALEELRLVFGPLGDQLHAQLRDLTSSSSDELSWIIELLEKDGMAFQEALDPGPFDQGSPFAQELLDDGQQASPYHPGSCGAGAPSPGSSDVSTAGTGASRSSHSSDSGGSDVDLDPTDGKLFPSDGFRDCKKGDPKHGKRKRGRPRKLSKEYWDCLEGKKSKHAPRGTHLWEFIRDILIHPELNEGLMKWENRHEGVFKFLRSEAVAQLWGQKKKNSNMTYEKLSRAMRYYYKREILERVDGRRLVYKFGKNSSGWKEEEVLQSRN
Conditions: protein: recombinant; tags: N-terminal GST; dsDNA, one strand shown. The procedure, abridged: as §1

The target in assay [18] is CRX (Homo sapiens, UniProt O43186 1-299). Particulars: protein: recombinant; tags: N-terminal GST; dsDNA, one strand shown. The procedure, abridged:
as §1

Assay [19] deals with ETV1 (Homo sapiens, UniProt P50549 1-477). Conditions: protein: recombinant; tags: N-terminal GST; dsDNA, one strand shown. The procedure, abridged:
as §1

Sequence of ELF4 (Q99607 whole entry): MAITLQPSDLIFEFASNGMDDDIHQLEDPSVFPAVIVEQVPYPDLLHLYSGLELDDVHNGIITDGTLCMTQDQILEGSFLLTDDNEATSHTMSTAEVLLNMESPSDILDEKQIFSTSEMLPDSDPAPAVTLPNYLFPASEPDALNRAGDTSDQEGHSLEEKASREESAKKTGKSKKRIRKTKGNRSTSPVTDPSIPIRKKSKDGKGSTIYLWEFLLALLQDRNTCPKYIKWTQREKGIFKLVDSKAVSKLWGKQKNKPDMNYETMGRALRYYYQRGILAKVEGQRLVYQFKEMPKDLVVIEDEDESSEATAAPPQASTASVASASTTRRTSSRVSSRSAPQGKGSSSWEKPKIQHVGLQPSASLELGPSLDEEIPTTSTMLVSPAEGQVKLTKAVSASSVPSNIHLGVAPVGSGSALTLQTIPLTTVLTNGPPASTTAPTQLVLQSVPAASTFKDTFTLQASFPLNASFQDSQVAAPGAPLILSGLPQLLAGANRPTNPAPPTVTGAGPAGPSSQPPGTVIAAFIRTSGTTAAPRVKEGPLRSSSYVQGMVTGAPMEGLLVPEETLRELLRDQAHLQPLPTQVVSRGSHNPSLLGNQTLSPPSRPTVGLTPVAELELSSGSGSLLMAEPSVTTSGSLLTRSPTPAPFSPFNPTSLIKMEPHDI
Sequence of ELF1 (P32519 whole entry): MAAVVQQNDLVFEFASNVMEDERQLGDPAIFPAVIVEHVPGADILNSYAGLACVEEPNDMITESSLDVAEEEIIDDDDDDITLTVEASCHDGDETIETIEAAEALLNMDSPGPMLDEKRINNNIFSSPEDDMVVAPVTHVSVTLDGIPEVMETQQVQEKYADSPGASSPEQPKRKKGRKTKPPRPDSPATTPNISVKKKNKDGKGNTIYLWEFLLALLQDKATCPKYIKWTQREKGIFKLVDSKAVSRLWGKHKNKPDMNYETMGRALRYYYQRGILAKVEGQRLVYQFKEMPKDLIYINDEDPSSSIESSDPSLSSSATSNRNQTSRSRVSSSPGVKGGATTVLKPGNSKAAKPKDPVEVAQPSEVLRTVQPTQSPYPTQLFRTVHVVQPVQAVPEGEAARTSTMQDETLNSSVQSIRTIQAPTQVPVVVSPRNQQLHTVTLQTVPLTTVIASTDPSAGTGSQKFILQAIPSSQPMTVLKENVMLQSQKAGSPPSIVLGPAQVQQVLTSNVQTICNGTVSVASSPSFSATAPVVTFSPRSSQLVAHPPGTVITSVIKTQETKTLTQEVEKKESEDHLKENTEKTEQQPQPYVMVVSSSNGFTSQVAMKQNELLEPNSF
Sequence of ETV1 (P50549 whole entry): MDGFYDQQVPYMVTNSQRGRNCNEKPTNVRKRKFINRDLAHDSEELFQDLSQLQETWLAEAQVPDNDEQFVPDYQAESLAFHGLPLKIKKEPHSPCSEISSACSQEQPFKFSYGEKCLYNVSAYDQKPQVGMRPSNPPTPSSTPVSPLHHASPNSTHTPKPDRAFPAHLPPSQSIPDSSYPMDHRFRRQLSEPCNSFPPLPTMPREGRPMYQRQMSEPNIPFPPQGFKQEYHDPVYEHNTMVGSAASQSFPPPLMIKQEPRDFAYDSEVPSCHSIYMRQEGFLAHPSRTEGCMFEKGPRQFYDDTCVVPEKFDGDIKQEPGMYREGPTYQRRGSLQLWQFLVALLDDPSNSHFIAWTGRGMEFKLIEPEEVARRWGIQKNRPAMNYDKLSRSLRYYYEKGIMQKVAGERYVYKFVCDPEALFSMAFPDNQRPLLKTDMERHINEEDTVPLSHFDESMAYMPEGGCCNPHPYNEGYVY
Sequence of SPIB (Q01892 whole entry): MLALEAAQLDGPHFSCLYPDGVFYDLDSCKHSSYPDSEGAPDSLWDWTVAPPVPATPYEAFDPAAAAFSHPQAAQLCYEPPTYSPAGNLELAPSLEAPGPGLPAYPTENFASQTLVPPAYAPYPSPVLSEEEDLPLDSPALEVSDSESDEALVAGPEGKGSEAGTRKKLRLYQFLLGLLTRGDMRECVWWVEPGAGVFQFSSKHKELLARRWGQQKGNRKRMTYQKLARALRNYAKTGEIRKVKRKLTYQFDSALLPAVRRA
Sequence of HSF1 (Q00613 whole entry): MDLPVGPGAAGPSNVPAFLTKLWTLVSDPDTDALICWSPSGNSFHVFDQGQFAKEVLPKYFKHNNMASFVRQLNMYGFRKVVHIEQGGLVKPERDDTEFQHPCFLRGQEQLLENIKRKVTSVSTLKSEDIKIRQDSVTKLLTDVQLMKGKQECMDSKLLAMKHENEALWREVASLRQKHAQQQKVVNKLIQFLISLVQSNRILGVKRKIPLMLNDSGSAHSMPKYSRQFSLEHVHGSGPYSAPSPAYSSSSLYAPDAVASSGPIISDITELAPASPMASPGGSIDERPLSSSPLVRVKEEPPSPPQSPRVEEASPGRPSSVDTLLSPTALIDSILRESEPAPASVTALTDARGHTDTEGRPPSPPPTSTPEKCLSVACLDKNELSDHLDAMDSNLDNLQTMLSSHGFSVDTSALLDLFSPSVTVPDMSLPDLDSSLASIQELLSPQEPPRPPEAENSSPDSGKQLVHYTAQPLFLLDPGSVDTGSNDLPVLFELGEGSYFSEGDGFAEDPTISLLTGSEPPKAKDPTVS
Sequence of ETV5 (P41161 whole entry): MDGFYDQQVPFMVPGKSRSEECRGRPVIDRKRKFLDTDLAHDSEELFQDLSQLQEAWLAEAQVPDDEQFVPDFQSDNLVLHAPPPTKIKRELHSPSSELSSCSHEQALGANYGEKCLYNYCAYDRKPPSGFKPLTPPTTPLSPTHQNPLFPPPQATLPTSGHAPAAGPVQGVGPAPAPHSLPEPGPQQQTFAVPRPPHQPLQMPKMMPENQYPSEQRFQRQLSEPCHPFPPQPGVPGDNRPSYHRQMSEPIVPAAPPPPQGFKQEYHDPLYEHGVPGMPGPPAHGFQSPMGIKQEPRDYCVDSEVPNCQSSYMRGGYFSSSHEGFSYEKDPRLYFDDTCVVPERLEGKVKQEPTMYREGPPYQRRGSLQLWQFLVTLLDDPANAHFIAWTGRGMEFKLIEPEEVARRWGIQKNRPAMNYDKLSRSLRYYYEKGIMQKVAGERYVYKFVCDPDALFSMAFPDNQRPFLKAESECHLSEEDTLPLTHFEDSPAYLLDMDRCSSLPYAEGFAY
Sequence of CRX (O43186 whole entry): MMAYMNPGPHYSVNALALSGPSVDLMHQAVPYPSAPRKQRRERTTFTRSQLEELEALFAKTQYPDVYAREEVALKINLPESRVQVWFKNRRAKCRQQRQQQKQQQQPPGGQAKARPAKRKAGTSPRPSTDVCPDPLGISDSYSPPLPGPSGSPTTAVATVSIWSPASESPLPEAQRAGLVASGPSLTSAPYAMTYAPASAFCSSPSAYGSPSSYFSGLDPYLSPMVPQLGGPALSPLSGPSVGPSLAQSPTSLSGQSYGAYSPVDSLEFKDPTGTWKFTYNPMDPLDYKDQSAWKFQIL

On to TTCATC, for which the binding signal in [1] was 1.36 fold enrichment (6-mer frequency, TF over GST control); in assay [2], 1.28 fold enrichment (6-mer frequency, TF over GST control); in [3], 1.29 fold enrichment (6-mer frequency, TF over GST control); in assay [4], 1.22 fold enrichment (6-mer frequency, TF over GST control); in [5], 1.27 fold enrichment (6-mer frequency, TF over GST control); in [6] it was 1.14 fold enrichment (6-mer frequency, TF over GST control). Moreover, the binding signal in assay [7] is 1.27 fold enrichment (6-mer frequency, TF over GST control); in assay [8] it was 1.28 fold enrichment (6-mer frequency, TF over GST control); in [9], 1.32 fold enrichment (6-mer frequency, TF over GST control); in assay [10] it was 1.21 fold enrichment (6-mer frequency, TF over GST control); in assay [11], 1.28 fold enrichment (6-mer frequency, TF over GST control); in assay [12], 1.29 fold enrichment (6-mer frequency, TF over GST control). The binding signal in assay [13] was 1.28 fold enrichment (6-mer frequency, TF over GST control); in assay [14] it was 1.27 fold enrichment (6-mer frequency, TF over GST control); in assay [15] it was 1.27 fold enrichment (6-mer frequency, TF over GST control); in assay [16], 1.25 fold enrichment (6-mer frequency, TF over GST control); in [17], 1.3 fold enrichment (6-mer frequency, TF over GST control); in [18], 1.28 fold enrichment (6-mer frequency, TF over GST control). Besides, the binding signal in assay [19] was 1.25 fold enrichment (6-mer frequency, TF over GST control).
